# Tgondii IFNg – inhibitors of Toxoplasma gondii growth with IFN-gamma. activity change, negative = inhibition, % (test concentration not listed). Toxoplasma gondii growth in IFN-gamma-treated host cells; stronger effect = lower value. actives 3.8% (n = 69,000); in the data active = activity change below about -70%, passing the limit was not always enough;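 also: host cells are HeLa cells infected with Toxoplasma gondii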
# Numbers without * were called inactive; i = inactive. The full list was thinned out, with hits kept by preference.
SMILES,Tgondii IFNg
OC[C@@H]1[C@@H](c2ccccc2)C2(CN(Cc3ccccc3F)C2)N1Cc1ccccc1F,-55.8
C=CC(=O)Nc1ccc2ncnc(Nc3cccc(Br)c3)c2c1,-44.6
COc1cccc(-c2nccn2CCc2cnc[nH]2)c1OC,7.7
CCOc1ccc(S(=O)(=O)N2CCC3(CC2)Nc2ccc(C)c(C)c2-n2cccc23)cc1,-27.9
CCOc1ccc(-c2nc3c(s2)CN(C(=O)Nc2ccc(C)cc2C)CC3)cc1,98.1
CCc1cn[nH]c1C1CCN(C(=O)Cc2c(C)[nH][nH]c2=O)CC1,-3.7
Cc1ccc2c(c1)c(CNC(=O)CSc1nnc(N)s1)nn2C,2.4
CCCNC(=O)C1Cc2nc(-c3ccsc3)sc2N1C(C)C (stereo not given),-17.1
COc1cccc(OC(C)C(=O)NCc2cccc(-c3nn(C)cc3-c3ccncc3)c2)c1 (stereo not given),-114.2*
CC(=O)N1CCc2cc(NC(=O)Cn3nc(C)nc3C)ccc21,8.6
Ic1cc(-c2ccccc2)ncn1,13.9
O=C1CC2(CCN(C(=O)c3ccc4cccc(Cl)c4n3)CC2)CN1,9.1
C[C@@H]1CN([C@H](C)CO)C(=O)c2cccc(NC(=O)c3ccno3)c2O[C@H]1CN(C)S(=O)(=O)c1cccs1,8.4
Cn1nc(C2CCNC2)c2cccnc21 (stereo not given),21.5
CSc1cccc(NC(=O)N2CCCC2c2ccccn2)c1 (stereo not given),-9.4
Cc1cc(C2CCCN2Cc2cnc3c(-c4ccccc4)cnn3c2)on1 (stereo not given),19.6
COc1cccc(CNC(=O)c2c(O)c3cccnc3n(-c3ccccc3)c2=O)c1,-65.7
CC(C)(C)c1ccc(S(=O)(=O)Nc2ccc(C34CC5CC(CC(C5)C3)C4)cc2)cc1,-96.2*
COc1cccc(OC)c1-c1c(-c2ccccc2)ncn1CC1(CO)CCC1,18.0
COc1ccc(S(=O)(=O)N(C)C[C@H]2Oc3ccc(NC(=O)Cc4cn(C)c5ccccc45)cc3C(=O)N([C@H](C)CO)C[C@@H]2C)cc1,-55.9
Cc1nc(N)nc(C)c1CCC(=O)Nc1ccc2c(c1)CN(Cc1ccccc1)C2,-1.3
CCCn1c(=O)c2[nH]c(C34CC5CC(CC3C5)C4)nc2n(CCC)c1=O,-27.9
CCn1cc(CN(C)Cc2nc(-c3cc(OC)ccc3F)oc2C)cn1,-7.1
Fc1ccc(C2CCNCC2COc2ccc3c(c2)OCO3)cc1 (stereo not given),-75.2*
CCCCOc1ccc(C(=O)NCCc2sc(-c3cccc(F)c3)nc2C)cc1,-94.4*
SMILES,Tgondii IFNg
O=C1CCCN1CC1CN(C(=O)c2ccccn2)Cc2nccn2C1 (stereo not given),-98.4*
CN1c2ncccc2C(=O)NC12CCN(C(=O)Cn1cnc3ccccc3c1=O)CC2,42.6
Cc1cccc(NC(=O)c2nnn(Cc3nc(-c4ccc(Cl)cc4)oc3C)c2C)c1C,-3.8
Cc1cccc(Nc2nc(C(=O)NCc3cccc(Cl)c3)nc3ccccc23)c1,-96.3*
CC(NC(=O)C(C)(C)NC(=O)c1cccs1)c1ncn[nH]1 (stereo not given),78.6
O=c1[nH]c2ccccc2c(O)c1-c1nc(-c2ccc(Br)cc2)no1,26.5
O=C(Nc1ccc(Cl)cc1)OC1CN(C(c2ccccc2)c2ccccc2)C1,-59.0
COc1ccc(C(=O)N(Cc2cccc(OC)c2)C2(C(=O)NCc3ccccc3)CCN(C(C)=O)CC2)cc1,-83.4*
N#Cc1ccc(-c2ccc3c(c2)[C@@H]2[C@@H](CCN2C(=O)C2CCCCC2)[C@@H](CO)N3)cc1,-62.9
Clc1ccc(-c2nc(NC3CCCC3)c3ccccc3n2)cc1,55.1
Cc1[nH]cnc1-c1nccn1-c1ccc(Cl)cc1,28.7
O=C(Nc1cccc(Cl)c1)c1nc(Nc2ccc(Cl)cc2)c2ccccc2n1,22.9
O=C(O)c1cccnc1NCC1CCCO1 (stereo not given),-28.4
COc1ccc(-c2nc(C)c(CCNC(=O)C(C)(C)C)s2)cc1OC,i
Cc1ccc(NC(=O)NC(=O)c2c(C)noc2-c2snnc2C)cc1,-106.5*
Cc1ccc(F)cc1NC(=O)c1c(O)c2cccnc2n(-c2cccc(F)c2)c1=O,-27.2
CC1CCCC(C)N1C(=S)NCCCN1CCOCC1 (stereo not given),-79.6*
COc1ccc(C(=O)Nc2ccc(-c3nc(-c4ccc(C)cc4C)co3)cc2)cc1,18.0
CC(C)CN1CC(C(=O)N2CCc3[nH]nc(C4CCC4)c3C2)CC1=O (stereo not given),-4.0
O=C(Nc1ccc(N2CCCS2(=O)=O)cc1)c1cc(-n2cccn2)ccc1Cl,9.0
Cc1nn(Cc2nc(-c3ccc(NC(=O)c4ccccc4F)cc3)oc2C)c(C)c1C,-69.5
CC(C)CCn1c(SCc2ccccc2)nc2c1c(=O)[nH]c(=O)n2C,-30.6
Cc1oc(-c2ccccc2)nc1Cn1nnc(-c2nc(-c3ccc(OC(C)C)cc3)no2)c1C,-79.9*
CCOc1ncccc1-c1cccc(C(=O)OC)c1,-42.5
OCCOCCN1CCN(C2=Nc3ccccc3Sc3ccccc32)CC1,-4.5
SMILES,Tgondii IFNg
Cc1cccc(CN2C(=O)CCC23CCN(CC2CCOC2)CC3)c1 (stereo not given),155.1
Cc1ccc(C2c3[nH]c4ccccc4c3CCN2C(=O)Cc2cccs2)cc1 (stereo not given),-124.7*
COc1ccccc1NC(=O)N1[C@@H](C#N)[C@H](c2ccccc2)[C@@H]1CO,14.2
CCOc1cccc(C2c3[nH]c4ccccc4c3CCN2C(=O)COc2ccccc2)c1 (stereo not given),i
CCOc1cccc(C2c3[nH]c4ccccc4c3CCN2C(=O)c2ccc(OC)c(OC)c2)c1 (stereo not given),-88.5*
O=c1c2c([nH]c3ccc(Br)cc13)CCCC2,-94.3*
CC1c2ccsc2CCN1S(C)(=O)=O (stereo not given),-35.5
CCNC(=O)c1nc(Nc2ccccc2)c2ccccc2n1,-27.1
O=C(NCC1CC1)[C@@]12CCCN(c3ncccn3)[C@H]1CN(c1ncc(F)cn1)C2,-23.6
NC(=O)N/N=C/c1ccc(Oc2ccc(F)cc2)cc1,19.1
S=C(Nc1cccc(Cl)c1)N1CCC(Cn2cccc2)CC1,91.4
CCOc1ccc(C(=O)NCCc2sc(-c3ccc(OC)cc3)nc2C)cc1,77.5
Cc1ncc(-c2ccncc2)c(-c2ccc(CNC(=O)C3CCOC3)cc2)n1 (stereo not given),-38.9
CCCn1cc(C(=O)N2CCC(O)(c3ccc(C)cn3)CC2)c(C)n1,15.4
CS(=O)(=O)NC[C@@]12COC[C@H]1CN(C(=O)c1cnccn1)C2,4.5
COc1ncccc1-c1cccc(-c2nnc(C)s2)c1,-94.4*
C[C@H](CO)N1C[C@H](C)[C@@H](CN(C)S(=O)(=O)c2cn(C)cn2)Oc2ccc(NC(=O)C3CC3)cc2CC1=O,19.6
CCCN(CC1CC1)c1nc(C)nc(Nc2c(Cl)cc(Cl)cc2Cl)c1Cl,-28.9
CC(C)CN1c2ccccc2[C@H]2CN(S(=O)(=O)C3CC3)CC[C@@H]21,-6.1
c1cnc(NC2CCN(c3ncnc4c3CCNC4)CC2)nc1,-35.0
N#Cc1ccc(N2CCC3(CC2)CC(Oc2cccnc2)CO3)cc1 (stereo not given),-51.1
Cc1cccc(Nc2nc(C(=O)NC3CCCC3)nc3ccccc23)c1,-64.8

# Compound activity as filed in PubChem BioAssay.
